# Data as given in PubChem BioAssay (NCATS).
# Records with an inconclusive call do not appear. Entries that show only a call come without a potency. A number with no mark means an inactive call. Active and inactive are the calls of the source. Calls come from the whole dose curve; as a rule, active = well fitted curve in the direction sought with a large enough effect; inconclusive = small, poorly fitted or top-dose-only effect, or another doubt; inactive = no such curve, though single readings can be large; an effect the other way counts as inactive or inconclusive.
# Legend:
# [1] = qHTS of pediatric cancer cell lines to identify multiple opportunities for drug repurposing: Primary screen for Saos-2 cells (AID 1347097); note: nearly all actives have a fitted effect of over 40% in size
# In short: (§1)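 500-1,000 cells/well; 5 h pre-incubation 37 °C/5% CO2; compound pinned; 48 h; CellTiter-Glo, 15 min RT; luminescence. MIPE 11-pt from 0.78 nM, NPC 8-pt from 0.59 nM final. Bortezomib 2.3 µM final as positive control.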
# [2] = qHTS of pediatric cancer cell lines to identify multiple opportunities for drug repurposing: Primary screen for SK-N-SH cells (AID 1347098);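 note: DMSO served as neutral control and bortezomib at 2.3 µM as positive control; nearly all actives have a fitted effect of over 65% in size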
# In short: (§2)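 Cells (500-1,000/well) rested 5 h, then received compounds for 48 h; metabolically active cells were measured by CellTiter-Glo luminescence. Final concentrations spanned up to 46 µM (MIPE, 11-point) or 0.59 nM-46 µM (NPC, 8-point) in primary screens, 11-point in follow-ups.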
# [3] = qHTS of pediatric cancer cell lines to identify multiple opportunities for drug repurposing: Primary screen for NB1643 cells (AID 1347099); note: nearly all actives have a fitted effect of over 50% in size
# In short: as §1
# [4] = qHTS of pediatric cancer cell lines to identify multiple opportunities for drug repurposing: Primary screen for BT-12 cells (AID 1347101); note: nearly all actives have a fitted effect of over 25% in size
# In short: as §2
# [5] = qHTS of pediatric cancer cell lines to identify multiple opportunities for drug repurposing: Primary screen for Rh18 cells (AID 1347102); note: nearly all actives have a fitted effect of over 65% in size
# In short: (§3)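 Cells (500-1,000/well) in growth media were settled 5 h at 37 degrees C, then given compounds for 48 h. Viability was read as CellTiter-Glo luminescence. Primary runs used MIPE at 11 points (0.78 nM-46 µM) and NPC at 8 points (0.59 nM-46 µM); follow-ups used 11 points.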
# [6] = qHTS of pediatric cancer cell lines to identify multiple opportunities for drug repurposing: Primary screen for RD cells (AID 1347104); note: nearly all actives have a fitted effect of over 55% in size
# In short: as §1
# [7] = qHTS of pediatric cancer cell lines to identify multiple opportunities for drug repurposing: Primary screen for MG 63 (6-TG R) cells (AID 1347105); note: nearly all actives have a fitted effect of over 50% in size
# In short: as §1
# [8] = qHTS of pediatric cancer cell lines to identify multiple opportunities for drug repurposing: Primary screen for control Hh wild type fibroblast cells (AID 1347106);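 note: series mostly up to about 46 µM; a drop in luminescence marks cytotoxicity and a rise apparent proliferation; nearly all actives have a fitted effect of over 55% in size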
# In short: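 Viability after 48 h compound treatment at 37C, 500-1,000 cells/well, read as ATP luminescence with CellTiter-Glo. Primary screens used 11-point (MIPE, 0.78 nM-46 µM) or 8-point (NPC, 0.59 nM-46 µM) final concentrations; follow-up screens used 11-point dilutions.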
# [9] = qHTS of pediatric cancer cell lines to identify multiple opportunities for drug repurposing: Primary screen for LAN-5 cells (AID 1347100)
# In short: as §3
# [10] = qHTS of pediatric cancer cell lines to identify multiple opportunities for drug repurposing: Primary screen for OHS-50 cells (AID 1347103); note: nearly all actives have a fitted effect of over 40% in size; note: potency is the fitted concentration of half-maximal effect
# In short: as §2
smiles,measurement,setting,value
CCOc1ccc2ccccc2c1C(=O)N[C@@H]1C(=O)N2[C@@H]1SC(C)(C)[C@@H]2C(=O)O,Potency,[1],inactive
same,Potency,[2],inactive
same,Potency,[3],inactive
same,Potency,[4],inactive
same,Potency,[5],inactive
same,Potency,[6],inactive
same,Potency,[7],inactive
same,outcome,[8],inactive
CCCCc1ncc(/C=C(\Cc2cccs2)C(=O)O)n1Cc1ccc(C(=O)O)cc1,Potency,[1],inactive
same,Potency,[2],inactive
same,Potency,[3],inactive
same,Potency,[9],inactive
same,Potency,[5],inactive
same,Potency,[10],inactive
same,Potency,[6],inactive
same,Potency,[7],inactive
same,outcome,[8],inactive
Cc1ccc(C(C)C)cc2c(C)ccc1-2,Potency,[1],inactive
same,Potency,[2],inactive
same,Potency,[9],inactive
same,Potency,[4],inactive
same,Potency,[5],inactive
same,Potency,[10],inactive
same,Potency,[6],inactive
same,Potency,[7],inactive
same,outcome,[8],inactive
C[C@@H]1CCN(C(=O)[C@H](CCCN=C(N)N)NS(=O)(=O)c2cccc3c2NC[C@H](C)C3)[C@@H](C(=O)O)C1,Potency,[1],inactive
same,Potency,[2],inactive
same,Potency,[3],inactive
same,Potency,[4],inactive
same,Potency,[10],inactive
same,Potency,[6],inactive
same,Potency,[7],inactive
same,outcome,[8],inactive
NS(=O)(=O)c1cc2c(cc1C(F)(F)F)NC(Cc1ccccc1)NS2(=O)=O (stereo not given),Potency,[1],inactive
same,Potency,[2],inactive
same,Potency,[3],inactive
same,Potency,[4],inactive
same,Potency,[5],inactive
same,Potency,[10],inactive
same,Potency,[6],inactive
same,Potency,[7],inactive
same,outcome,[8],inactive
NCCNCCNCCNCCN,"activity change, negative = cytotoxic",[1],-19.8% [at 9.22 µM]
same,"activity change, negative = cytotoxic",[2],-8.89% [at 11.4 µM]
same,"activity change, negative = cytotoxic",[3],0.713% [at 9.22 µM]
same,"activity change, negative = cytotoxic",[4],0.69% [at 11.5 µM]
same,"activity change, negative = cytotoxic",[5],-4.13% [at 9.22 µM]
same,"activity change, negative = cytotoxic",[10],-3.79% [at 11.5 µM]
same,"activity change, negative = cytotoxic",[6],-3.51% [at 9.22 µM]
same,"activity change, negative = cytotoxic",[8],-0.844% [at 9.22 µM]
Cc1ncc(COP(=O)(O)O)c(C=O)c1O,Potency,[1],inactive
same,Potency,[2],inactive
same,Potency,[9],inactive
same,Potency,[4],inactive
same,Potency,[5],inactive
same,Potency,[10],inactive
same,Potency,[6],inactive
same,Potency,[7],inactive
same,outcome,[8],inactive
CS(=O)(=O)c1ccc([C@@H](O)[C@@H](CF)NC(=O)C(Cl)Cl)cc1,Potency,[1],inactive
same,Potency,[2],inactive
same,Potency,[3],inactive
same,Potency,[5],inactive
same,Potency,[6],inactive
same,Potency,[7],inactive
same,outcome,[8],inactive
O=C1O[C@H]([C@@H](O)CO)C(O)=C1O,Potency,[1],inactive
same,Potency,[2],inactive
same,Potency,[3],inactive
same,Potency,[4],inactive
same,Potency,[10],inactive
same,Potency,[6],inactive
same,Potency,[7],inactive
same,outcome,[8],inactive
CN(C)CCCN1c2ccccc2CCc2ccccc21,Potency,[1],inactive
same,Potency,[2],inactive
same,Potency,[3],inactive
same,Potency,[10],27.6 µM (active)
same,Potency,[7],inactive
same,outcome,[8],inactive
N[C@@H](CSSC[C@H](N)C(=O)O)C(=O)O,"activity change, negative = cytotoxic",[1],-6.38% [at 0.597 µM]
same,"activity change, negative = cytotoxic",[3],-5.83% [at 0.597 µM]
same,"activity change, negative = cytotoxic",[9],6.24% [at 0.597 µM]
same,"activity change, negative = cytotoxic",[4],5.67% [at 0.745 µM]
same,"activity change, negative = cytotoxic",[5],0.304% [at 0.597 µM]
same,"activity change, negative = cytotoxic",[6],5.61% [at 0.597 µM]
same,"activity change, negative = cytotoxic",[7],0.733% [at 0.597 µM]
same,"activity change, negative = cytotoxic",[8],21.8% [at 0.597 µM]
CN1CCCCC1CCN1c2ccccc2Sc2ccc(S(C)=O)cc21 (stereo not given),Potency,[1],inactive
same,Potency,[3],inactive
same,Potency,[9],inactive
same,Potency,[6],inactive
same,Potency,[7],inactive
same,outcome,[8],inactive
COc1cc2[nH]c(=O)[nH]c(=O)c2cc1OC,Potency,[1],inactive
same,Potency,[2],inactive
same,Potency,[9],inactive
same,Potency,[4],inactive
same,Potency,[5],inactive
same,Potency,[6],inactive
same,Potency,[7],inactive
same,outcome,[8],inactive
CC(=O)c1ccc2c(c1)N(CCCN(C)C)c1ccccc1S2,Potency,[1],inactive
same,Potency,[3],inactive
same,Potency,[4],inactive
same,Potency,[5],inactive
same,outcome,[8],inactive
CN1[C@@H]2CC(OC(=O)[C@H](CO)c3ccccc3)C[C@H]1[C@@H]1O[C@@H]12 (stereo not given in full),Potency,[1],inactive
same,Potency,[9],inactive
same,Potency,[7],inactive
same,outcome,[8],inactive
Nc1ccc(S(=O)(=O)Nc2ccccc2)cc1,Potency,[1],inactive
same,Potency,[3],inactive
same,Potency,[9],inactive
same,Potency,[5],inactive
same,Potency,[10],inactive
same,Potency,[6],inactive
same,Potency,[7],inactive
same,outcome,[8],inactive
COc1ccc(Cl)cc1C(=O)NCCc1ccc(S(=O)(=O)NC(=O)NC2CCCCC2)cc1,Potency,[1],inactive
same,Potency,[2],inactive
same,Potency,[9],inactive
same,Potency,[10],inactive
same,Potency,[6],inactive
same,Potency,[7],inactive
same,outcome,[8],inactive
CCCc1c(OCCCCc2nn[nH]n2)ccc(C(C)=O)c1O,Potency,[1],inactive
same,Potency,[3],inactive
same,Potency,[4],inactive
same,Potency,[5],inactive
same,Potency,[10],inactive
same,Potency,[6],inactive
same,Potency,[7],inactive
same,outcome,[8],inactive
NC1CCN(c2cccc(Cl)n2)CC1,Potency,[1],inactive
same,Potency,[2],inactive
same,Potency,[4],inactive
same,Potency,[10],inactive
same,Potency,[6],inactive
same,Potency,[7],inactive
same,outcome,[8],inactive
C=CCn1c(=O)n([C@@H]2O[C@H](CO)[C@@H](O)[C@H]2O)c2nc(N)[nH]c(=O)c21,Potency,[1],inactive
same,Potency,[3],inactive
same,Potency,[9],inactive
same,Potency,[4],inactive
same,Potency,[5],inactive
same,Potency,[6],inactive
same,Potency,[7],inactive
same,outcome,[8],inactive
CCN(CC)CCNC(=O)c1cc(Cl)c(N)cc1OC,Potency,[1],inactive
same,Potency,[3],inactive
same,Potency,[9],inactive
same,Potency,[10],inactive
same,Potency,[6],inactive
same,Potency,[7],inactive
same,outcome,[8],inactive
COc1ccc(S(=O)(=O)Nc2nnc(CC(C)C)s2)cc1,Potency,[1],inactive
same,Potency,[2],inactive
same,Potency,[4],inactive
same,Potency,[5],inactive
same,Potency,[10],inactive
same,Potency,[6],inactive
same,Potency,[7],inactive
same,outcome,[8],inactive
Cc1cc(CC(=O)O)n(C)c1C(=O)c1ccc(Cl)cc1,Potency,[1],inactive
same,Potency,[2],inactive
same,Potency,[9],inactive
same,Potency,[4],inactive
same,Potency,[10],inactive
same,Potency,[6],inactive
same,Potency,[7],inactive
same,outcome,[8],inactive
O=c1[nH]cnc2c1ncn2[C@@H]1O[C@H](CO)[C@@H](O)[C@H]1O,Potency,[1],inactive
same,Potency,[3],inactive
same,Potency,[9],inactive
same,Potency,[5],inactive
same,Potency,[10],inactive
same,Potency,[6],inactive
same,Potency,[7],inactive
same,outcome,[8],inactive
O=C(O)c1ccccn1,Potency,[1],inactive
same,Potency,[3],inactive
same,Potency,[9],inactive
same,Potency,[4],inactive
same,Potency,[5],inactive
same,Potency,[10],inactive
same,Potency,[6],inactive
same,Potency,[7],inactive
same,outcome,[8],inactive
OC[C@H]1O[C@@H](O[C@@H]2[C@@H](CO)O[C@](O)(CO)[C@H]2O)[C@H](O)[C@@H](O)[C@H]1O,Potency,[1],inactive
same,Potency,[9],inactive
same,Potency,[4],inactive
same,Potency,[5],inactive
same,Potency,[10],inactive
same,Potency,[6],inactive
same,Potency,[7],inactive
same,outcome,[8],inactive
CN(C)CCOC(C)(c1ccccc1)c1ccccn1 (stereo not given),Potency,[1],inactive
same,Potency,[3],inactive
same,Potency,[4],inactive
same,Potency,[10],inactive
same,Potency,[6],inactive
same,Potency,[7],inactive
same,outcome,[8],inactive
